# Results published in ChEMBL document CHEMBL2218924, “A broad activity screen in support of a chemogenomic map for kinase signalling research and drug discovery” (Biochem J, 2013).
# Key:
# [1] = target: Tyrosine-protein kinase SYK (Homo sapiens) (UniProt P43405); conditions: at 10 µM
# [2] = target: T1, Mitogen-activated protein kinase kinase kinase 7 (Homo sapiens) (UniProt O43318); conditions: at 1 µM
# T1 sequence (whole entry): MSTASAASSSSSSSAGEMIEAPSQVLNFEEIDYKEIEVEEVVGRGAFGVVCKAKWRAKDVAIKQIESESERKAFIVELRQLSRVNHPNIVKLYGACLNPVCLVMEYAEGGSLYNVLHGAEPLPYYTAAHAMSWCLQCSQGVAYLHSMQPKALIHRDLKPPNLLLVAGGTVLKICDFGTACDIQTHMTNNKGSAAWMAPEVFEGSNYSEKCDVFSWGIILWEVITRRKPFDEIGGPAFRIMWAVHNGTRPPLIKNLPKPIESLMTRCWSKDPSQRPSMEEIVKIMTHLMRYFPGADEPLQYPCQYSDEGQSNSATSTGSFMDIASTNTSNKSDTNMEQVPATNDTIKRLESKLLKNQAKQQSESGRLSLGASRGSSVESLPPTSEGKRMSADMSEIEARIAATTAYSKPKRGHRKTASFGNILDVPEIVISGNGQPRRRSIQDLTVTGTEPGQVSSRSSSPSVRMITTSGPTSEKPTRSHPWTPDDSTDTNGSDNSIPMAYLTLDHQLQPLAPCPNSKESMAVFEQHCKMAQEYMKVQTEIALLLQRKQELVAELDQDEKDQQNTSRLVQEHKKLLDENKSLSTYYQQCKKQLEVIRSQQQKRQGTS
# [3] = target: T1, Mitogen-activated protein kinase kinase kinase 7 (Homo sapiens); conditions: at 10 µM
# [4] = target: T2, Serine/threonine-protein kinase TAO1 (Homo sapiens) (UniProt Q7L7X3); conditions: at 1 µM
# T2 sequence (whole entry): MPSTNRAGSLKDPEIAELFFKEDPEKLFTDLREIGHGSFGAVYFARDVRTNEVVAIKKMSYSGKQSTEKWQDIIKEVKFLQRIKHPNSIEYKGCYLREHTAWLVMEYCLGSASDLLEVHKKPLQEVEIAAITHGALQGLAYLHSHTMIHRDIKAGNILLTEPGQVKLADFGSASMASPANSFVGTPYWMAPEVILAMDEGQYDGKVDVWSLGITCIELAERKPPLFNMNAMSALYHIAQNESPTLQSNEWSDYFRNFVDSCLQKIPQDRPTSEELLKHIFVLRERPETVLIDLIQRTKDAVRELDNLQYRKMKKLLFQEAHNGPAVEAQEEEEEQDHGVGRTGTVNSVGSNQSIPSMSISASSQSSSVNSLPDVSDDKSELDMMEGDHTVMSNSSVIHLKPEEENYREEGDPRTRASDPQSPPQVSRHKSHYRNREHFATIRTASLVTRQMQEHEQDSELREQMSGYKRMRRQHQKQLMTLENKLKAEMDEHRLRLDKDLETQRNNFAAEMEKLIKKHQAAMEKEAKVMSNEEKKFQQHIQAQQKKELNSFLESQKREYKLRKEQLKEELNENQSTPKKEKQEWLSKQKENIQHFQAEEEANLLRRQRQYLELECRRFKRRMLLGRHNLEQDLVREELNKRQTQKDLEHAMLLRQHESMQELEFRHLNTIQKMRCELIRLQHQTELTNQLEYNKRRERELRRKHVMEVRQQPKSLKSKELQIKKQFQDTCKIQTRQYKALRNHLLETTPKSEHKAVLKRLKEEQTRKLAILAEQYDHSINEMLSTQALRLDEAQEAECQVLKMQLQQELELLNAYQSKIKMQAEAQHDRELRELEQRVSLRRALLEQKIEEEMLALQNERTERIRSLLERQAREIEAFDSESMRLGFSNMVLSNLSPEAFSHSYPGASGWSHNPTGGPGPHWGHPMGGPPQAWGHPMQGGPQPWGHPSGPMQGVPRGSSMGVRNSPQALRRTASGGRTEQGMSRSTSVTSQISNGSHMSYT
# [5] = target: T2, Serine/threonine-protein kinase TAO1 (Homo sapiens); conditions: at 10 µM
# [6] = target: T3, Serine/threonine-protein kinase TAO2 (Homo sapiens) (UniProt Q9UL54); conditions: at 1 µM
# T3 sequence (whole entry): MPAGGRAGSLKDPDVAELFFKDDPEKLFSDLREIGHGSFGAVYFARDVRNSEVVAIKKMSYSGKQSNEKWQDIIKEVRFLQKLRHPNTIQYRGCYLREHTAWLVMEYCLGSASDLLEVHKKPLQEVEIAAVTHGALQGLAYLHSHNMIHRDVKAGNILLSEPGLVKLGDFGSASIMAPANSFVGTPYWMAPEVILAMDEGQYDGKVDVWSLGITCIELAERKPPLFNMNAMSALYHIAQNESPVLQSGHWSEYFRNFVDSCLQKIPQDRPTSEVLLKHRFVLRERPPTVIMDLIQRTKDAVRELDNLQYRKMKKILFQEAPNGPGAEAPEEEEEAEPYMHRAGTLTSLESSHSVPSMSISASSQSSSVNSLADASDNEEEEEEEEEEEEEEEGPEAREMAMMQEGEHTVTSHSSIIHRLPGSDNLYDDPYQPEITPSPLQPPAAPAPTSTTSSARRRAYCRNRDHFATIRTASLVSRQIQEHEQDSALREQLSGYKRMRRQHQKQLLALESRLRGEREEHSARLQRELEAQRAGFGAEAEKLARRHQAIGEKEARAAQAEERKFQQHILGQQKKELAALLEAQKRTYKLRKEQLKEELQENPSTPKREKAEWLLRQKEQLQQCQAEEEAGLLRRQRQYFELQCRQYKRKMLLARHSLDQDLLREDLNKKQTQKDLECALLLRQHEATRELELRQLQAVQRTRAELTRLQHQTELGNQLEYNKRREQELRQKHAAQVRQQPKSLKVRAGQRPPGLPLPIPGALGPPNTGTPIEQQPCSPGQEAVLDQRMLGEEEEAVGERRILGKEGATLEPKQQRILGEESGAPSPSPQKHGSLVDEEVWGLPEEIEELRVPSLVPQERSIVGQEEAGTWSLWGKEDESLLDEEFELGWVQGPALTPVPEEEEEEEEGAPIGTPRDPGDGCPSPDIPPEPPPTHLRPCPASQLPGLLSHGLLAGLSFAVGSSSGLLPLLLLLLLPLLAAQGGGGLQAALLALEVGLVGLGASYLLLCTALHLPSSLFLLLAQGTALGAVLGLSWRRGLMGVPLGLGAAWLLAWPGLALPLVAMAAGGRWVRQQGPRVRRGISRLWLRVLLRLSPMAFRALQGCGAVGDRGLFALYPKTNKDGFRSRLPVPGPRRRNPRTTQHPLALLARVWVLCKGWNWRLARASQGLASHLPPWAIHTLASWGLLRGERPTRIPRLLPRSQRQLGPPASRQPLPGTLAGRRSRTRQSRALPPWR
# [7] = target: T3, Serine/threonine-protein kinase TAO2 (Homo sapiens); conditions: at 10 µM
# [8] = target: T4, Serine/threonine-protein kinase TAO3 (Homo sapiens) (UniProt Q9H2K8); conditions: at 1 µM
# T4 sequence (whole entry): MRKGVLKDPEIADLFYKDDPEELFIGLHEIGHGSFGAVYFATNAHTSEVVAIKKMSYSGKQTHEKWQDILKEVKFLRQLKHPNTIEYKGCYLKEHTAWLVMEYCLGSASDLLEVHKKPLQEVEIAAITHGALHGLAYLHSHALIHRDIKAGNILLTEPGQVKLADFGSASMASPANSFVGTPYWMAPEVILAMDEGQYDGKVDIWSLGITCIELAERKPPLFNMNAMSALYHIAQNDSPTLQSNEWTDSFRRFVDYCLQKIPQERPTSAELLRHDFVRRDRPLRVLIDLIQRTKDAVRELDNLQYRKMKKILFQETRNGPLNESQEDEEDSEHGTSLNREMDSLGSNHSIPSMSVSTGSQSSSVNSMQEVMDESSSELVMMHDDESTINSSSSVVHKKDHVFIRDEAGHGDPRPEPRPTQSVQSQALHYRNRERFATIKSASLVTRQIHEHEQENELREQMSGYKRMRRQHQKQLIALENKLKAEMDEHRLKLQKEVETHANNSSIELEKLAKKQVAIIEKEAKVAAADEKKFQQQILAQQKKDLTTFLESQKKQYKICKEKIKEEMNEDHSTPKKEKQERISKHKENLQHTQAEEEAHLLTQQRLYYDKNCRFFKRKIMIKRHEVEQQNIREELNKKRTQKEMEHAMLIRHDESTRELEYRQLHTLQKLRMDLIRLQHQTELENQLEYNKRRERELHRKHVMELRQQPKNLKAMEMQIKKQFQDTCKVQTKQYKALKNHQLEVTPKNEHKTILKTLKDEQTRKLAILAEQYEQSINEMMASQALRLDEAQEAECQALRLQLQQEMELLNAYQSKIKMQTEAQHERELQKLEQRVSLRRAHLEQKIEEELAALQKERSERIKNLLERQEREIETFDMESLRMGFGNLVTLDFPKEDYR
# [9] = target: T4, Serine/threonine-protein kinase TAO3 (Homo sapiens); conditions: at 10 µM
# [10] = target: T5, Serine/threonine-protein kinase TBK1 (Homo sapiens) (UniProt Q9UHD2); conditions: at 1 µM
# T5 sequence (whole entry): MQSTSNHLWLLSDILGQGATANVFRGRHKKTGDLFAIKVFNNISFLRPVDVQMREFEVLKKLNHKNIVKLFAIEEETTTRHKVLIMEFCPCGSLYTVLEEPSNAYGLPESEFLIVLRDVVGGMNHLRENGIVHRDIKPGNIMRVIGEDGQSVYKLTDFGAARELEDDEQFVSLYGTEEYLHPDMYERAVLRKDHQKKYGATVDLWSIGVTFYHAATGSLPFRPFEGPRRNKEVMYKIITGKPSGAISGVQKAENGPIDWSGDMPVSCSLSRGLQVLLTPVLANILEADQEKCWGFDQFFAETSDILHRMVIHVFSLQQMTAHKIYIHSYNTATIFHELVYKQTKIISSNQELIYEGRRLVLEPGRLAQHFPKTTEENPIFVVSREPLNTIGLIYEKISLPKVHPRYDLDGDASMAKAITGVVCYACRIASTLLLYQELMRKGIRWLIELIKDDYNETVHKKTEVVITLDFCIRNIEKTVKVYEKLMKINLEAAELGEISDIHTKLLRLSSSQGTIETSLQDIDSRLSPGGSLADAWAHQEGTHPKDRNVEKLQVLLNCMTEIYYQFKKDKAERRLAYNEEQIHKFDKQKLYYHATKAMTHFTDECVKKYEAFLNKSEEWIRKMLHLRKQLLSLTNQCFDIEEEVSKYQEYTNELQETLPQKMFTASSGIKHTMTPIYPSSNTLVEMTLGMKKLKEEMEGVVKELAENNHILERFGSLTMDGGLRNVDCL
structure (smiles),measurement,setting,value
C[C@@H](N)[C@H]1CC[C@H](C(=O)Nc2ccncc2)CC1,residual activity,[1],102%
same,residual activity,[2],109%
same,residual activity,[3],113%
same,residual activity,[4],93%
same,residual activity,[5],78%
same,residual activity,[6],112%
same,residual activity,[7],109%
same,residual activity,[8],105%
same,residual activity,[9],103%
same,residual activity,[10],107%
